Data as given in PubChem BioAssay (Tox21).
Inconclusive results are not listed. The source made the active and inactive calls. Unless noted, calls follow the shape of the dose curve; as a rule, active = well fitted curve in the direction sought with a large enough effect in the repeat runs; inconclusive = weak or mixed curves; inactive = no such curve, though single readings can be large; an effect the other way counts as inactive or inconclusive.

What was measured:
[1] = biological target: Peroxisome proliferator-activated receptor delta (Homo sapiens) (UniProt Q03181); test: qHTS assay to identify small molecule agonists of the peroxisome proliferator-activated receptor delta (PPARd) signaling pathway (AID 743212; calls by dose curve;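 also: HEK293H cells with PPARd UAS beta-lactamase reporter GeneBLAzer system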)
In short: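 GeneBLAzer UAS-bla HEK293H cells carrying a PPARδ construct were exposed to compounds at 37 °C. Beta-lactamase activity was read by FRET fluorescence after 2 h at room temperature with LiveBLAzer B/G substrate.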

[2] = qHTS assay to identify small molecule antagonists of the peroxisome proliferator-activated receptor delta (PPARd) signaling pathway - cell viability counter screen (AID 743213); also: nearly all actives have a fitted effect of over 50% in size
In short: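 Agonist-stimulated (L165041, 300 nM final) HEK293H PPARd UAS-bla cells are exposed to compounds for 17 h at 37 C, and ATP-based luminescence (CellTiter-Glo) from the same wells reports cytotoxicity.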

[3] = biological target: Peroxisome proliferator-activated receptor delta (Homo sapiens) (UniProt Q03181); test: qHTS assay to identify small molecule antagonists of the peroxisome proliferator-activated receptor delta (PPARd) signaling pathway (AID 743215; active = well fitted inhibition curve with a large enough effect in the signal ratio in the repeat runs, not every such curve was filed as active; the % refers to the signal ratio; also: series mostly up to about 62 µM)
In short: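 HEK293H UAS-bla, PPARd; agonist L165041 300 nM final with cpd in DMSO; 37 C 17 h; FRET substrate, RT 2 h; fluorescence intensity.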

[4] = qHTS assay to identify small molecule agonists of the farnesoid-X-receptor (FXR) signaling pathway - cell viability counter screen (AID 743218); also: nearly all actives have a fitted effect of over 45% in size
In short: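 Parallel cytotoxicity test: compound-treated (16 h, 37 C) HEK 293T FXR-bla reporter cells were lysed with CellTiter-Glo and luminescence recorded.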

[5] = biological target: Vitamin D3 receptor (Homo sapiens) (UniProt P11473); test: qHTS assay to identify small molecule agonists of the vitamin D receptor (VDR) signaling pathway (AID 743222; calls by dose curve)
In short: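 In VDR-bla cells, compound-induced beta-lactamase expression is quantified by FRET substrate fluorescence. Treatment lasts 16 h at 37C; substrate develops 2 h at room temperature.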

[6] = biological target: Vitamin D3 receptor (Homo sapiens) (UniProt P11473); test: qHTS assay to identify small molecule antagonists of the vitamin D receptor (VDR) signaling pathway (AID 743223; active = well fitted inhibition curve with a large enough effect in the signal ratio in the repeat runs, not every such curve was filed as active; the % refers to the signal ratio)
In short: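 Antagonist mode uses 1alpha,25-dihydroxyvitamin D3 at 3 nM final as stimulus. VDR-bla cells receive compounds in DMSO, incubate 16 h at 37C, then a beta-lactamase FRET substrate for 2 h at room temperature before fluorescence measurement.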

[7] = qHTS assay to identify small molecule agonists of the vitamin D receptor (VDR) signaling pathway - cell viability counter screen (AID 743224); also: series mostly up to about 63 µM; nearly all actives have a fitted effect of over 50% in size
In short: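 Plated VDR-bla cells (4 h, 37C) received compound, incubated 16 h, then LiveBLAzer substrate 2 h RT; CellTiter-Glo added afterwards, luminescence read at 30 min.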

[8] = qHTS assay to identify small molecule antagonists of the farnesoid-X-receptor (FXR) signaling pathway - cell viability counter screen (AID 743221; active = well fitted cell-killing curve with a large enough effect in the repeat runs, not every such curve was filed as active; also: nearly all actives have a fitted effect of over 50% in size)
In short: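 Luminescence from CellTiter-Glo measures cytotoxicity in GeneBLAzer FXR-UAS-bla HEK 293T cells. Cells were exposed to compounds with 50 uM chenodeoxycholic acid (final) for 16 h at 37 C, in wells also used for the reporter readout.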
% is scaled to controls: 0 for no effect and ±100 for the full control effect.

Chain of Peroxisome proliferator-activated receptor delta (Homo sapiens) (Q03181 whole entry, looked up): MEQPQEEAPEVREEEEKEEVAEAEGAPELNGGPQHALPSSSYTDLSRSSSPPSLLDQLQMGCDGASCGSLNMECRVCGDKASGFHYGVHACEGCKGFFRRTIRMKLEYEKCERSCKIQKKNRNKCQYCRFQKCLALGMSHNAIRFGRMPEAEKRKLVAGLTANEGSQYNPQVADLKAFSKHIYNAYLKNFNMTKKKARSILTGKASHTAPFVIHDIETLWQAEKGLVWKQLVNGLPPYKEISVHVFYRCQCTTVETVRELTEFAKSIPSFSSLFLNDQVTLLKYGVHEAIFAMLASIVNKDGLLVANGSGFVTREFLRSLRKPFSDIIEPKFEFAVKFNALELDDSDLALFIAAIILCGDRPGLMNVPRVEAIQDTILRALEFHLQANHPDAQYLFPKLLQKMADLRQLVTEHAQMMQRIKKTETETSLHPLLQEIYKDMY
Chain of Vitamin D3 receptor (Homo sapiens) (P11473 whole entry, looked up): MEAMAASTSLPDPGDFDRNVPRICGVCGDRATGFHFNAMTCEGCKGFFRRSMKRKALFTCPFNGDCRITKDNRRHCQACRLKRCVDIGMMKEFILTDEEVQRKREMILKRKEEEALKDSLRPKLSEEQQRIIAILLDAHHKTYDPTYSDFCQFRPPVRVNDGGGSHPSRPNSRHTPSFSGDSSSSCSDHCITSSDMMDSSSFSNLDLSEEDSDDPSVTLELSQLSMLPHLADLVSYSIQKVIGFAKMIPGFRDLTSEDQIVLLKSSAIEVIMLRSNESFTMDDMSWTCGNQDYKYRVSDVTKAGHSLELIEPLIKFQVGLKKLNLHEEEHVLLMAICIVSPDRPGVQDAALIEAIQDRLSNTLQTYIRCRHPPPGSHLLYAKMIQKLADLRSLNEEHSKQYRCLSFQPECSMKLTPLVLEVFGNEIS

CC1CCC(CO)CC1 (stereo not given)
inactive: outcome [1] | outcome [2] | outcome [3] | outcome [4] | outcome [5] | outcome [6] | outcome [7]

N[C@@H](CCC(=O)O)C(=O)O
inactive: outcome [1] | outcome [2] | outcome [3] | outcome [4] | outcome [5] | outcome [6] | outcome [7]

CC[C@H]1OC(=O)[C@H](C)[C@@H](O[C@H]2C[C@@](C)(OC)[C@@H](O)[C@H](C)O2)[C@H](C)[C@@H](O[C@@H]2O[C@H](C)C[C@H](N(C)C)[C@H]2O)[C@](C)(OC)C[C@@H](C)C(=O)[C@H](C)[C@@H](O)[C@]1(C)O
inactive: outcome [1] | outcome [2] | outcome [3] | outcome [8] | outcome [7]

CCOC(=O)COc1cc(-n2ncc(C(F)(F)F)c(C)c2=O)c(F)cc1Cl
inactive: outcome [1] | outcome [2] | outcome [3] | outcome [4] | outcome [5] | outcome [7]

O=C1CCCCCCCCCCCCCCO1
inactive: outcome [1] | outcome [2] | outcome [3] | outcome [4] | outcome [5] | outcome [7]

CCN1C=CN(C)C1C (stereo not given)
inactive: outcome [1] | outcome [2] | outcome [3] | outcome [4] | outcome [8] | outcome [7]

O=C(O)CCSCCC(=O)O
inactive: outcome [1] | outcome [2] | outcome [3] | outcome [4] | outcome [8] | outcome [7]

CO[C@@]1(NC(=O)C(C(=O)O)c2ccc(O)cc2)C(=O)N2C(C(=O)O)=C(CSc3nnnn3C)CO[C@@H]21 (stereo not given in full)
inactive: outcome [1] | outcome [2] | outcome [3] | outcome [8] | outcome [5] | outcome [6] | outcome [7]

O=S(=O)(O)c1cccc2ccccc12
inactive: outcome [1] | outcome [2] | outcome [3] | outcome [8] | outcome [7]

CCN(Cc1ccccc1)c1ccccc1
inactive: outcome [1] | outcome [2] | outcome [3] | outcome [4] | outcome [8] | outcome [7]

CCCCCCC#CC(=O)OC
inactive: outcome [1] | outcome [2] | outcome [3] | outcome [4] | outcome [8] | outcome [7]

CCCc1nn(C)c2c(=O)[nH]c(-c3cc(S(=O)(=O)N4CCN(C)CC4)ccc3OCC)nc12
inactive: outcome [1] | outcome [2] | outcome [3] | outcome [4] | outcome [8] | outcome [6] | outcome [7]

CCOC(=O)CCC(=O)OCC
inactive: outcome [1] | outcome [2] | outcome [3] | outcome [4] | outcome [6] | outcome [7]

CC1(C)[C@@H]2CC[C@@]1(C)[C@H](O)C2
inactive: outcome [1] | outcome [2] | outcome [3] | outcome [4] | outcome [8] | outcome [7]

CCCCOCCOC(=O)CCCCCCCCC(=O)OCCOCCCC
inactive: outcome [1] | outcome [2] | outcome [3] | outcome [4] | outcome [8] | outcome [7]

CC(C)(N)C#N
inactive: outcome [1] | outcome [2] | outcome [3] | outcome [4] | outcome [8] | outcome [7]

O=C1c2ccccc2C(=O)c2cc(O)ccc21
inactive: outcome [1] | outcome [2] | outcome [3] | outcome [4] | outcome [5] | outcome [6] | outcome [7]

CCCOC(=O)CC
inactive: outcome [1] | outcome [2] | outcome [3] | outcome [8] | outcome [5] | outcome [7]

[Ca+2]
inactive: outcome [1] | outcome [2] | outcome [3] | outcome [8] | outcome [5] | outcome [6] | outcome [7]

COc1ccnc(CS(=O)c2nc3cc(OC(F)F)ccc3[nH]2)c1OC (stereo not given)
inactive: outcome [1] | outcome [2] | outcome [3] | outcome [4] | outcome [8] | outcome [7]

CC/C=C\CCOC(C)OCC (stereo not given)
inactive: outcome [1] | outcome [2] | outcome [3] | outcome [4] | outcome [6] | outcome [7]

NC(N)=NCCN1CCCCCCC1
inactive: activation [1] 3.33% [at 0.55 µM] | viability change, negative = cytotoxic [2] 2.8% [at 0.575 µM] | ratio activity, negative = inhibition [3] 5.69% [at 0.575 µM] | viability change, negative = cytotoxic [4] 2.57% [at 0.55 µM] | activity change, negative = cytotoxicity [7] -13.4% [at 0.55 µM]

OCCCCCO
inactive: outcome [1] | outcome [2] | outcome [3] | outcome [4] | outcome [8] | outcome [7]

[O-][n+]1cccc(CO)c1
inactive: outcome [1] | outcome [2] | outcome [3] | outcome [4] | outcome [5] | outcome [6] | outcome [7]

CCCCCC(C)N (stereo not given)
inactive: outcome [1] | outcome [2] | outcome [3] | outcome [4] | outcome [7]

COc1cc(C(=O)NCc2ccc(OCCN(C)C)cc2)cc(OC)c1OC
inactive: outcome [1] | outcome [2] | outcome [3] | outcome [4] | outcome [8] | outcome [7]

CCCCN1C=CN(C)C1
inactive: outcome [1] | outcome [2] | outcome [3] | outcome [4] | outcome [5] | outcome [6]

CC[N+](CC)(CC)CCOc1cccc(OCC[N+](CC)(CC)CC)c1OCC[N+](CC)(CC)CC
inactive: outcome [1] | outcome [2] | outcome [3] | outcome [4] | outcome [8] | outcome [7]

Cc1ccccc1N=C(N)N=C(N)N
inactive: outcome [1] | outcome [2] | outcome [3] | outcome [8] | outcome [5] | outcome [7]

CC[N+](C)(CC)CCOC(=O)C1c2ccccc2Oc2ccccc21
inactive: outcome [1] | outcome [2] | outcome [3] | outcome [4] | outcome [5] | outcome [6] | outcome [7]

CCCCS(=O)(=O)N[C@@H](Cc1ccc(OCCCCC2CCNCC2)cc1)C(=O)O
inactive: outcome [1] | outcome [2] | outcome [3] | outcome [4] | outcome [8] | outcome [7]

NC(=O)N1c2ccccc2CC(=O)c2ccccc21
inactive: outcome [1] | outcome [2] | outcome [3] | outcome [4] | outcome [5] | outcome [7]

CCCCCCC1CCC(=O)O1 (stereo not given)
inactive: outcome [1] | outcome [2] | outcome [3] | outcome [8] | outcome [5] | outcome [7]

CC(=O)NC(=O)c1ccccc1O
inactive: outcome [1] | outcome [2] | outcome [3] | outcome [4] | outcome [8] | outcome [7]

CCCC[N+](C)(CCCC)CCCC
inactive: outcome [1] | outcome [2] | outcome [3] | outcome [5] | outcome [6] | outcome [7]

O=C(O)CCCC[P+](c1ccccc1)(c1ccccc1)c1ccccc1
inactive: outcome [1] | outcome [2] | outcome [4] | outcome [8] | outcome [5] | outcome [7]
